The panel holds about 79,000 compounds, 15% with a hit somewhere; the sample as a whole holds those more often. Unmarked numbers belong to inactive results. Calls of active or inactive are those of the source. No stated cut-off is given here; in the data, active means growth inhibition above about 70%; inactive means the rest.
Columns and labels:
[1] = NCI Yeast Anticancer Drug Screen. Data for the rad50 strain (AID 155);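 further: 0% = growth of vehicle-only cultures of the same strain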; settings: S. cerevisiae rad50 strain growth inhibition, hits give high values
Procedure, shortened: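 Cells are treated with compound, grown, and their growth is then scored against vehicle-only cultures of the same repair-deficient yeast strain.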

[2] = NCI Yeast Anticancer Drug Screen. Data for the mec2-1 strain (AID 157); settings: S. cerevisiae mec2-1 strain, hits give high values
Procedure, shortened: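 Mutant yeast (mec2-1) grown with compound; growth inhibition relative to vehicle control reported.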

[3] = NCI Yeast Anticancer Drug Screen. Data for the sgs1 mgt1 strain (AID 161);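 further: 0% = growth of cultures given vehicle only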; settings: S. cerevisiae sgs1 mgt1 strain, hits give high values
Procedure, shortened: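 Compounds are added to genetically altered yeast, and growth is compared with cultures given vehicle alone to give percent inhibition.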

[4] = NCI Yeast Anticancer Drug Screen. Data for the cln2 rad14 strain (AID 165);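 further: 0% = growth equal to vehicle treated cultures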; settings: S. cerevisiae cln2 rad14 strain, hits give high values
Procedure, shortened: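 Readout is yeast growth inhibition versus vehicle-treated controls, using a strain with cln2 and rad14 alterations exposed to compound.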

[5] = NCI Yeast Anticancer Drug Screen. Data for the bub3 strain (AID 167); settings: S. cerevisiae bub3 mutant strain, hits give high values
Procedure, shortened: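 Part of a panel of yeast mutants defective in DNA damage repair or cell cycle regulation. Each strain is grown with compound, and inhibition is calculated relative to solvent-treated cultures.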

[6] = NCI Yeast Anticancer Drug Screen. Data for the mlh1 rad18 strain (AID 175); settings: S. cerevisiae mlh1 rad18 strain growth inhibition, hits give high values
Procedure, shortened: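 Genetically defined yeast (DNA repair-deficient) exposed to compounds; growth inhibition determined relative to vehicle.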

[7] = at 5.0 µM (retest, dose inferred, filed as 0.5)
[8] = at 50.0 µM (retest, dose inferred, filed as 5.0)

Compound | growth inhibition [1, 7] | growth inhibition [1, 8] | growth inhibition ([1]; at 50.0 µM) | growth inhibition [2, 7] | growth inhibition [2, 8] | growth inhibition ([2]; at 50.0 µM) | growth inhibition [3, 7] | growth inhibition [3, 8] | growth inhibition ([3]; at 50.0 µM) | growth inhibition [4, 7] | growth inhibition [4, 8] | growth inhibition ([4]; at 50.0 µM) | growth inhibition [5, 7] | growth inhibition [5, 8] | growth inhibition ([5]; at 50.0 µM) | growth inhibition [6, 7] | growth inhibition [6, 8] | growth inhibition ([6]; at 50.0 µM)
O=C(N(c1ccc(Cl)cc1)c1ccc(Cl)cc1)C(Cl)(Cl)Cl | 20% | 68% | -13.9% | 23% | 63% | 5.7% | 14% | 69% | 4.95% | 14% | 65% | -7.95% | 33% | 74% (active) | -1.25% | 38% | 74% (active) | 18.1%
CCc1nc(N)nc(N)c1-c1ccc(N2CCCCC2)c([N+](=O)[O-])c1 | 3% | 8% | 31.3% | 6% | 4% | 56.8% | 1% | 3% | 13.3% | -6% | 6% | 72.2% (active) | -1% | -2% | 91.7% (active) | -1% | 0% | 51%
[N-]=[N+]=Nc1c(C=O)c(=O)n(-c2ccccc2)c2ccccc12 | 8% | 57% | 67.2% | -1% | 60% | 80.4% (active) | -5% | 47% | 79% (active) | 0% | 29% | 63.5% | -23% | 26% | 63.6% | 6% | 67% | 68.7%
C=C1C(=O)OC2CC(C)C3C=CC(=O)C3CC12 (configuration not stated) | 17% | 55% | 88.7% (active) | 12% | 50% | 91.6% (active) | 15% | 57% | 91.3% (active) | 24% | 40% | 89.3% (active) | 22% | 72% (active) | 88.2% (active) | 16% | 34% | 90.6% (active)
CSC(=Nc1ccccc1)/N=C(\SCc1ccccc1)N(C)C | 45% | 98% (active) | 99.3% (active) | 26% | 45% | 99.7% (active) | 27% | 99% (active) | 99.2% (active) | 13% | 99% (active) | 98.8% (active) | -30% | 99% (active) | 99.5% (active) | 44% | 99% (active) | 99.3% (active)
O=C1C=CC(=O)N1c1ccc(Br)c(Cl)c1 | 101% (active) | 100% (active) | 68.7% | 100% (active) | 100% (active) | 87.8% (active) | 21% | 100% (active) | 80.3% (active) | 46% | 100% (active) | 24.2% | 37% | 100% (active) | 66.6% | 100% (active) | 100% (active) | 63.7%
Oc1c(Cl)cc(C(c2cc(Cl)c(O)c(Cl)c2)C(Cl)(Cl)Cl)cc1Cl | 94% (active) | 98% (active) | 98.8% (active) | 95% (active) | 99% (active) | 99.1% (active) | 81% (active) | 99% (active) | 99.3% (active) | 99% (active) | 98% (active) | 98.5% (active) | 96% (active) | 99% (active) | 98.8% (active) | 92% (active) | 98% (active) | 98.6% (active)
O=C1CCCC2c3ccccc3NC12 (configuration not stated) | -147% | -137% | 1.85% | -50% | -57% | 34.6% | -64% | -64% | -2% | -51% | -56% | 78.7% (active) | -68% | -75% | -17.9% | -139% | -111% | 9.5%
[N-]=[N+]=CC(=O)C1(c2ccccc2)OC1c1ccccc1 (configuration not stated) | -20% | 1% | 23.6% | 7% | 10% | 2.55% | -16% | -4% | 55.5% | -21% | -18% | 32.5% | -43% | -6% | -7.55% | -32% | -33% | 82.8% (active)
CC(=O)OC(OC(C)=O)c1ccc([N+](=O)[O-])s1 | -77% | 100% (active) | 99.4% (active) | -18% | 100% (active) | 99.4% (active) | 10% | 100% (active) | 99.5% (active) | 1% | 99% (active) | 99.1% (active) | -7% | 100% (active) | 99.5% (active) | 19% | 100% (active) | 99.5% (active)
O=C(CC(=O)c1ccc(O)cc1)c1ccccc1 | -1% | 50% | 60.8% | -13% | 52% | 1.2% | -1% | 66% | 21.2% | -1% | 62% | 4.5% | -6% | 89% (active) | 48.7% | 3% | 86% (active) | 58%
Cn1c2c(c3ccccc31)CCN(CCN1CCN(c3ccccc3)CC1)C2=O | 30% | 31% | 71.9% (active) | 21% | 29% | 43% | 28% | 37% | 79% (active) | 26% | 24% | 60.6% | 32% | 43% | 67.5% | 32% | 35% | 59.8%
Cc1cc(C=Nc2ccccc2)c(O)c2ncccc12 | 19% | 96% (active) | 98.8% (active) | 10% | 95% (active) | 99.3% (active) | 15% | 98% (active) | 94.9% (active) | 8% | 98% (active) | 83.7% (active) | 0% | 98% (active) | 99.1% (active) | 14% | 99% (active) | 99.2% (active)
Nc1ccc(Oc2ccc(-c3ccccc3)cc2)c(Cl)c1 | 61% | 97% (active) | 97.8% (active) | 61% | 98% (active) | 98.3% (active) | 72% (active) | 98% (active) | 98% (active) | 35% | 97% (active) | 96.3% (active) | 78% (active) | 97% (active) | 98% (active) | 89% (active) | 97% (active) | 97.7% (active)
CCCCCCCCN(CCCCCCCC)CC(O)c1ccc2cc3c(nc2c1)CCCC3 (configuration not stated) | -3% | 94% (active) | 98.7% (active) | 13% | 93% (active) | 81.4% (active) | 18% | 96% (active) | 98.8% (active) | -2% | 94% (active) | 97.7% (active) | 10% | 94% (active) | 97.7% (active) | 14% | 96% (active) | 98.3% (active)
CCCCN=C(c1ccc(O)cc1)c1ccc(OC)cc1O | -4% | 20% | 42.7% | -1% | 15% | 18.6% | -2% | 37% | 64.1% | -3% | 20% | 26.6% | -5% | 42% | 58% | -4% | 22% | 36%
O=C1Oc2ccccc2C(=O)/C1=C/N1C(=O)/C(=C/c2ccccc2)NC1=S | -23% | 31% | 66.7% | -25% | 27% | 43.3% | -15% | 42% | 71.7% (active) | 4% | 37% | 60.6% | -6% | 45% | 53.5% | -33% | 40% | 54%
Nc1nc(-c2cc3cc(Cl)ccc3o2)cs1 | 47% | 75% (active) | 1.1% | 34% | 61% | -6.7% | 39% | 75% (active) | 24.4% | 35% | 50% | 15.8% | 46% | 71% (active) | 43.7% | 51% | 79% (active) | -4.25%
NNC(=O)c1ccc(N)cc1O | -1% | -5% | -13.6% | -3% | -1% | -13.8% | -2% | -3% | -29.2% | -2% | -11% | 75.1% (active) | -1% | -1% | -3.65% | 0% | -4% | 1.8%

— PubChem BioAssay (NCI)
